Experimental data reported in the supplement of paper PMC4466236.
In all, about 33,000 sequences were measured (“E-score (dimensionless, -0.5 to 0.5)”: median about -0.058, highest 2% from about 0.35 on). This excerpt belongs to a sample that is enriched for the highest values.

Test system: MvaT
Assay: PBM 8-mer E-score (mean of HK and ME arrays) (E-score (dimensionless, -0.5 to 0.5)); higher = stronger relative binding preference
Procedure, shortened: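 Reported values are rank-based E-scores, taken as the mean of two universal arrays and parsed with a custom script. Each 8-mer score falls between -0.5 and 0.5. The arrays, ME and HK, were double-stranded 60-mers with a constant 25-mer primer region and a variable 35-mer region covering all 8-mers. They were probed, by an earlier protocol, with full-length P. aeruginosa MvaT carrying an N-terminal glutathione S-transferase fusion.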

Row | Sequence | PBM 8-mer E-score
1 | CACTATAA | 0.312
2 | AGCTTGCG | -0.227
3 | GCCTCGTA | -0.109
4 | ATCCGAGG | -0.119
5 | TATTTTCA | 0.277
6 | AGCGGGAT | -0.138
7 | GTTATAAC | 0.434
8 | ATAACTAG | 0.27
9 | CTAATTTC | 0.0429
10 | CTACCGCA | -0.134
11 | CAATTTTA | 0.293
12 | GATAACGA | 0.0582
13 | GTAAGTTA | 0.396
14 | TGATGGAA | 0.0193
15 | AGTAAATA | 0.361
16 | CTAATAAC | 0.326
17 | GTTGTACA | 0.115
18 | CGCGCATA | 0.113
19 | TGATTTAA | 0.347
20 | CCATATAC | 0.153
21 | GATTCTGC | -0.159
22 | AAGCAGCC | -0.138
23 | CAATTAGA | 0.202
24 | CTTTAAAC | 0.229

Row | Sequence | PBM 8-mer E-score
25 | AAAAATAT | 0.377
26 | CACATAAC | 0.209
27 | ACGACTAG | -0.185
28 | ATTTATTA | 0.434
29 | CGTCCAGA | -0.16
30 | GGTTGATA | 0.124
31 | CCCCGTGA | -0.306
32 | AATCAATT | 0.246
33 | ATATATTC | 0.454
34 | AGTATATG | 0.351
35 | ACAGCAAG | -0.0242
36 | TACTTATA | 0.389
37 | ATTTAAAT | 0.474
38 | AACGCTGC | 0.0312
39 | ATACATAA | 0.336
40 | GCATCGGA | -0.11
41 | ACAGATAC | 0.102
42 | GATAGTTA | 0.311
43 | GACGCTGC | -0.183
44 | AATAACAC | 0.331
45 | AGTCTTAC | 0.0995
46 | CATTAAGG | 0.0854
47 | ATTATAGG | 0.304
48 | GTTATAAA | 0.345

Row | Sequence | PBM 8-mer E-score
49 | CCCTACAC | -0.212
50 | TATTTAGA | 0.308
51 | TGGTTGAA | -0.0872
52 | ATATATCC | 0.38
53 | ACATTAAT | 0.382
54 | CTAATCAG | -0.0597
55 | CTTTAATC | 0.141
56 | CGGTTATA | 0.224
57 | CGTATTAA | 0.35
58 | GGGTTGAC | -0.213
59 | AGCCTGTA | -0.00993
60 | CGCCTACG | -0.307
61 | GTGTTATA | 0.32
62 | CTTATACA | 0.229
63 | AGATCGCG | -0.153
64 | CTTGCCCA | -0.191
65 | ACAACAAG | 0.138
66 | CCGACTAG | -0.0959
67 | CTTTTACA | 0.0261
68 | ATAGCAGC | 0.0386
69 | AATATATC | 0.445
70 | ATATAGAA | 0.366
71 | GACCCAGC | -0.26
72 | CTATGCAG | -0.146

Row | Sequence | PBM 8-mer E-score
73 | CGAATTTA | 0.157
74 | ATGACATG | -0.0134
75 | AACAATAG | 0.294
76 | AACATTTG | 0.103
77 | GATATAGA | 0.206
78 | AGCGCGCG | -0.184
79 | ACGTTAGC | -0.113
80 | AACTATTA | 0.399
81 | CAACACCA | 0.0286
82 | ATACATTA | 0.39
83 | AATGTGAG | 0.0855
84 | GGAATATA | 0.329
85 | AAATACTT | 0.246
86 | GTATAATA | 0.416
87 | CATTTACA | 0.339
88 | GTATATTA | 0.438
89 | CTCAAGGA | -0.151
90 | CATATGCA | 0.164
91 | ATTAAAGG | 0.156
92 | AGACTTGG | -0.179
93 | CATTAAAG | 0.272
94 | TACATACA | 0.301
95 | AAATTTAG | 0.238
96 | CGTCTCAG | -0.227

Row | Sequence | PBM 8-mer E-score
97 | ACATAACG | 0.183
98 | AAATAACG | 0.331
99 | AATCAATA | 0.283
100 | TATTCTGA | 0.132
101 | GGTATTAA | 0.34
102 | CTGTCCTA | -0.112
103 | AATATTGC | 0.307
104 | GCATACCA | -0.104
105 | GTACCTTA | 0.119
106 | CAAACTTA | 0.272
107 | GGATATTA | 0.332
108 | CACAAATA | 0.338
109 | CAAAGTAA | 0.216
110 | AAACTTTA | 0.357
111 | CAATTATC | 0.264
112 | GCGTCAGA | -0.131
113 | GGTAATTA | 0.286
114 | GTGCGTTA | 0.133
115 | GGTTTATA | 0.242
116 | ATTAAGAA | 0.282
117 | GAAATATC | 0.227
118 | ATAGTAAC | 0.271
